Test results from PubChem BioAssay.
For some of these results: Results with a measured potency or affinity are listed apart. Inconclusive results are not listed. Unmarked numbers belong to inactive results. Some of the results follow. The source made the active and inactive calls. Unless noted, the rule behind the calls is not given here.

Key:
[1] = cytotoxicity in PAX8-dependent RMG-1 cells, dose response, cell-based, cherry-pick (AID 687029;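 active = signal drop whose fitted half-maximal concentration is at most twice the top valid dose, in every test run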;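 note: cells exposed to compound for 96 hours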)
[2] = non-specific cell cytotoxicity, dose response, cytotoxicity control for PAX8 inhibitor project, plate reader, dry powder samples (AID 743021)
[3] = A2780 ovarian cancer cell cytotoxicity, dose response, cytotoxicity control, plate reader, dry powder samples (AID 743046);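 note: 0% = neutral control wells and -100% = cytotoxic reference compound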
[4] = cytotoxicity in IOSE-T80 ovarian epithelial cells, dose response, selectivity assay for PAX8 inhibitor project, cell-based, cherry-pick (AID 687032;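 active = fitted half-maximal concentration for viability loss no higher than twice the top valid dose, in every repeat run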;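 note: cells exposed to compound for 96 h before reading; 0% = neutral control wells and -100% = 2 µM mitoxantrone kill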)
[5] = inhibitors of CMV-promoter luciferase reporter, dose response, counter-screen for Pax8 inhibitor project, cell-based, HEK293, luminescence, dry powder (AID 743020;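 active = signal-lowering compounds whose fitted half-maximal concentration is at or below twice the top tested dose in every run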;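 note: HEK293 cells stably expressing the CMV luciferase reporter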)
[6] = IOSE-T80 ovarian epithelial cell cytotoxicity, dose response, cytotoxicity control for PAX8 inhibitor project, plate reader, dry powder samples (AID 743045);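 note: 0% = neutral control median and -100% = positive control median; more negative values mean more cell killing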
[7] = IGROV1 ovarian cancer cell cytotoxicity, dose response, PAX8 inhibitor project, plate reader, dry powder samples (AID 743043);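 note: more negative means fewer viable cells or more cytotoxicity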
[8] = NIH:OVCAR-3 ovarian cancer cell cytotoxicity, dose response, PAX8 inhibitor project, plate reader, dry powder samples (AID 743044); conditions: max activity: at 35 µM, stronger effect = lower value unless noted
[9] = cytotoxicity in OVCAR8 ovarian cancer cells, dose response, PAX8 project, cell-based, plate reader, dry powder samples (AID 743197)
[10] = DNA binders by acridine orange displacement, dose response, counter-screen for EWS/Fli inhibitor project, biochemical, fluorescence polarization, cherry-pick (AID 720586;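 active = fitted curve reaches a 35% signal fall AC35 below twice the sample's top valid tested dose, actives reach about 48 µM in these data; inactive = the rest, including activity in the rising direction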;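 note: lower polarization ratio signals compound binding to DNA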)
[11] = HepG2 cell cytotoxicity, dose response, cytotoxicity control, plate reader, cherry-pick, antagonist series (AID 743416);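 note: 0% = neutral control wells and -100% = positive control wells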
[12] = A549 cell cytotoxicity, dose response, cytotoxicity control, plate reader, cherry-pick, antagonist series (AID 743412);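 note: 0% = neutral control wells and -100% = positive control wells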

COc1ccc(-c2cc(C(F)(F)F)nc(S(=O)(=O)CCCC(=O)Nc3cc(C)on3)n2)cc1OC
outcome [1]: inactive | outcome [2]: inactive | outcome [3]: inactive

Oc1ccc(C[C@H]2CNC(=S)N2CC2CCCN2C[C@H](Cc2ccc(O)cc2)N2C[C@H](Cc3ccccc3)N(CC3CCCCCC3)C2=S)cc1 (stereo not given in full)
outcome [4]: inactive | outcome [5]: inactive | outcome [2]: inactive

CC(C)(C)c1nnc(NC(=O)CCS(=O)(=O)c2ccccc2)s1
outcome [1]: inactive | outcome [2]: inactive | outcome [6]: inactive | outcome [3]: inactive

C[C@@H]1CCCCO[C@@H](CN(C)Cc2ccc(C(F)(F)F)cc2)[C@H](C)CN([C@@H](C)CO)C(=O)c2cc(NS(=O)(=O)c3ccc(Cl)cc3)ccc2O1
outcome [4]: inactive | outcome [5]: inactive | outcome [2]: inactive | outcome [7]: inactive | max activity [8]: -25.4% [at 8 µM, stronger effect = lower value] | outcome [6]: inactive | outcome [3]: inactive | outcome [9]: inactive

COc1ccc2c3c([nH]c2c1)[C@@H](CO)N(C(=O)Nc1cccc(F)c1)CC31CCN(S(=O)(=O)c2cccc(C)c2)CC1
outcome [4]: inactive | outcome [5]: inactive | outcome [2]: inactive | outcome [7]: inactive | max activity [8]: -9.13% [at 8 µM, stronger effect = lower value] | outcome [6]: inactive | outcome [3]: inactive | outcome [9]: inactive

CS(=O)(=O)Nc1ccc2c(c1)[C@@H]1C[C@@H](CC(=O)NCc3ccc(-c4ccccc4)cc3)O[C@@H](CO)[C@@H]1O2
outcome [4]: inactive | outcome [5]: inactive

C[C@H]1CN([C@@H](C)CO)S(=O)(=O)c2ccc(C#Cc3ccncc3)cc2O[C@@H]1CN(C)C(=O)Nc1ccc2c(c1)OCO2
outcome [4]: inactive | AC35 [10]: inactive | outcome [5]: inactive | outcome [2]: inactive

C[C@H]1CCCCO[C@@H](CN(C)Cc2ccncc2)[C@@H](C)CN([C@@H](C)CO)C(=O)c2cc(NC(=O)Nc3ccc(C(F)(F)F)cc3)ccc2O1
outcome [4]: inactive | outcome [5]: inactive | outcome [2]: inactive | outcome [7]: inactive | max activity [8]: -18.9% [at 16 µM, stronger effect = lower value] | outcome [6]: inactive | outcome [3]: inactive

COc1cc2c(c(OC)c1OC)-c1ccc(SC)c(=O)cc1C(NC(=O)C(F)(F)F)CC2 (stereo not given)
outcome [1]: inactive | outcome [2]: inactive

C[C@H]1CCCCO[C@H](CN(C)Cc2ccc(C(F)(F)F)cc2)[C@@H](C)CN([C@@H](C)CO)C(=O)c2cc(NC(=O)Nc3ccc(F)cc3)ccc2O1
outcome [4]: inactive | outcome [5]: inactive | outcome [2]: inactive | outcome [7]: inactive | max activity [8]: -16.7% | outcome [6]: inactive | outcome [3]: inactive | outcome [9]: inactive

O=S(=O)(c1ccccc1F)N1CC[C@@H]2[C@H](CO)Nc3ccc(C4=CCCCC4)cc3[C@@H]21
outcome [4]: inactive | outcome [5]: inactive | outcome [2]: inactive | outcome [7]: inactive | max activity [8]: 8.04% | outcome [6]: inactive | outcome [3]: inactive | outcome [9]: inactive

C[C@H](CO)N1C[C@H](C)[C@H](CN(C)CC2CCCCC2)OCCCC[C@H](C)Oc2ccc(NC(=O)Nc3ccccc3)cc2C1=O
outcome [1]: inactive | outcome [2]: inactive | outcome [6]: inactive | outcome [3]: inactive | outcome [9]: inactive

C[C@@H]1CN([C@@H](C)CO)C(=O)c2cc(N(C)C)ccc2O[C@@H](C)CCCCO[C@H]1CN(C)S(=O)(=O)c1ccc(F)cc1
outcome [4]: inactive | outcome [5]: inactive | outcome [2]: inactive | outcome [7]: inactive | max activity [8]: 16.1% [at 0.26 µM, stronger effect = lower value] | outcome [6]: inactive | outcome [3]: inactive | outcome [9]: inactive

C[C@H]1CCCCO[C@H](CN(C)C(=O)Nc2ccc(C(F)(F)F)cc2)[C@@H](C)CN([C@@H](C)CO)C(=O)c2cc(NS(=O)(=O)c3cccs3)ccc2O1
outcome [4]: inactive | outcome [5]: inactive | outcome [2]: inactive | outcome [7]: inactive | max activity [8]: -51.4% | outcome [6]: inactive | outcome [3]: inactive | outcome [9]: inactive

C[C@H]1CN([C@@H](C)CO)S(=O)(=O)c2ccc(C#Cc3ccccc3F)cc2O[C@H]1CN(C)C(=O)c1ccc2c(c1)OCO2
outcome [4]: inactive | outcome [5]: inactive | outcome [2]: inactive | outcome [7]: inactive | max activity [8]: -13% | outcome [6]: inactive | outcome [3]: inactive | outcome [9]: inactive

Cc1ccc(S(=O)(=O)N(C)C[C@@H]2Oc3ccc(NC(=O)Nc4ccc(C(F)(F)F)cc4)cc3CC(=O)N([C@@H](C)CO)C[C@@H]2C)cc1
outcome [4]: inactive | outcome [5]: inactive | outcome [2]: inactive

O=C(CN1C(=O)c2ccccc2S1(=O)=O)c1ccc2c(c1)OCCO2
outcome [11]: inactive

O=C(CCl)N(Cc1ccccc1)c1ccccc1
outcome [5]: inactive

CCc1cc(-c2n[nH]c(C)c2-c2nc3ccccc3n2C)c(O)cc1O
outcome [5]: inactive | outcome [2]: inactive

COC(=O)[C@]12CCCCC=C1N(Cc1ccc(Cl)cc1Cl)C(=O)[C@H](CC(=O)N1CCN(C(=O)c3ccco3)CC1)C2
outcome [5]: inactive | outcome [2]: inactive

CN(CCO)c1ccc(/C=N/Nc2nncc3ccccc23)cc1
AC35 [10]: inactive

COc1ccc(C2=NNC(=Nc3cc(S(=O)(=O)N(C)C)ccc3C)SC2)c(OC)c1
outcome [5]: inactive | outcome [2]: inactive

Nc1nc(=S)c2[nH]cnc2[nH]1
outcome [5]: inactive

COc1ccc(Nc2ncnc3ccc(Br)cc23)c(OC)c1
AC35 [10]: inactive

COc1ccc(OC)c(Cc2cnc3nc(N)nc(N)c3c2C)c1
AC35 [10]: inactive

Cc1cnc(NC(=O)c2ccc3c(c2)OCCO3)s1
outcome [5]: inactive

Cn1ncc2c(O/N=C(\N)c3ccc(C(F)(F)F)cc3)ncnc21
outcome [5]: inactive

Cc1ccc(-c2csc3ncnc(Sc4nnc(CN5CCCCCC5=O)o4)c23)cc1
outcome [5]: inactive | outcome [2]: inactive

S=c1sc2c(Cl)ncnc2n1-c1ccccc1
outcome [5]: inactive

CCC(C)Cn1c(O)cc2nn(-c3nc4ccccc4s3)c(=O)c-2c1C (stereo not given)
AC35 [10]: 48.3 µM (active)

COc1cccc2c1C(=O)c1c(O)c3c(c(O)c1C2=O)CC(O)(C(=O)CO)CC3OC1CC(N(C)C)C(O)C(C)O1 (stereo not given)
outcome [5]: inactive | outcome [2]: inactive

O=C(NCc1cc(C(F)(F)F)ccc1Cl)c1cccc2c1C(=O)c1ccc(N3CCC(N4CCCCC4)CC3)cc1S2(=O)=O
outcome [5]: inactive

Cc1cccc(N(Cc2cc(=O)[nH]c3ccccc23)C(=O)CCl)c1
outcome [5]: inactive

COCCn1c(C)cc(C2=NNC(=NC3CC3)SC2)c1C
outcome [5]: inactive

Cc1noc(C)c1NC(=O)Nc1ccc2c(c1)CC(=O)N([C@@H](C)CO)C[C@@H](C)[C@@H](CN(C)Cc1ccc(Cl)c(Cl)c1)O2
AC35 [10]: inactive

COc1ccc(F)cc1-c1cc(NC=O)c2ncc(-c3cc(OC)c(OC)c(OC)c3)n2c1
outcome [5]: inactive | outcome [2]: inactive

CC(=O)Nc1ccc(S(=O)(=O)Nc2ccc(N3CCCCC3)cc2)cc1
AC35 [10]: inactive

COC(=O)Cc1[nH]n(-c2nc3ccccc3s2)c(=O)c1C(C)=Nc1ccc(OC)cc1
AC35 [10]: inactive

N#C[C@@H]1[C@H](c2ccc(C#Cc3cccc(F)c3)cc2)[C@@H](CO)N1C(=O)C1CCCC1
AC35 [10]: inactive | outcome [12]: inactive

OCCN1CCN(C(=S)c2ccc(-c3ccccc3)cc2)CC1
AC35 [10]: inactive

CC1(Cc2ccc(OC(F)(F)F)cc2)C(=O)Nc2ccc(S(=O)(=O)NC3CCCCC3)cc21 (stereo not given)
outcome [5]: inactive | outcome [2]: inactive

C(=Cc1cnc2ccccc2n1)c1ccc2c(c1)OCO2
outcome [5]: inactive

Nc1nnnn1/N=C/C(Br)=C/c1ccccc1
outcome [5]: inactive | outcome [2]: inactive

C[C@H](CO)N1C[C@H](C)[C@H](CN(C)CC2CCCCC2)Oc2ccc(NC(=O)CCCCCC(=O)Nc3ccccc3N)cc2CC1=O
AC35 [10]: inactive

COc1ccccc1C(=O)Nc1nc2ccccc2[nH]1
outcome [5]: inactive

C(=N\Nc1ccc2ccccc2n1)/c1ccc2c(c1)OCO2
AC35 [10]: inactive

OCCCNc1nccc(-c2cc(Nc3cccc(Cl)c3)ncn2)n1
outcome [5]: inactive | outcome [2]: inactive

COc1ccc(-c2nc3c(c(SCC(=O)Nc4cccc(O)c4)n2)Cc2c(CO)cnc(C)c2O3)cc1
outcome [5]: inactive | outcome [2]: inactive

Cc1ccc(Cl)cc1N1CCN(C(=O)c2noc(C)c2[N+](=O)[O-])CC1
outcome [5]: inactive

C[C@H](CO)N1C[C@H](C)[C@H](CN(C)Cc2ccc(C(F)(F)F)cc2)Oc2ccc(NC(=O)CCCCCC(=O)Nc3ccccc3N)cc2CC1=O
AC35 [10]: inactive

CCOC(=O)Nc1ccc2c(c1)N(C(=O)CCN(CC)CC)c1ccccc1S2=O (stereo not given)
outcome [5]: inactive | outcome [2]: inactive

CCOC(=O)c1c(C)[nH]c2c1-c1ccccc1C(=O)C2=O
outcome [5]: inactive

COc1ccc(/C=C2\SC(=S)N(CCCC(=O)NC3CCCC3)C2=O)cc1OC
AC35 [10]: inactive

O=C(NC1CCCCC1)C(c1cccnc1)N(C(=O)CCl)c1ccc(F)cc1 (stereo not given)
outcome [5]: inactive

C[C@H]1CN([C@@H](C)CO)C(=O)Cc2cc(NC(=O)C3CC3)ccc2O[C@H]1CN(C)S(=O)(=O)c1ccc(Cl)cc1
AC35 [10]: inactive

CC(=O)[C@@]1(O)Cc2c(O)c3c(c(O)c2[C@H](O[C@H]2C[C@H](N)[C@H](O)[C@H](C)O2)C1)C(=O)c1ccccc1C3=O
outcome [5]: inactive | outcome [2]: inactive

CCOc1ccc(C(=O)C(CCC(CN(C)C)C(=O)c2ccc(OCC)cc2)CN(C)C)cc1 (stereo not given)
outcome [5]: inactive

CCN(CC(=O)Nc1c(F)cccc1F)C(=O)c1cc(S(=O)(=O)N(C)C)ccc1N1CCCC1
outcome [5]: inactive | outcome [2]: inactive | outcome [8]: inactive | outcome [6]: inactive | outcome [3]: inactive

Cc1nc2sc(C(c3ccco3)N3CCN(C(c4ccccc4)c4ccccc4)CC3)c(O)n2n1 (stereo not given)
outcome [5]: inactive | outcome [2]: inactive | outcome [6]: inactive | outcome [3]: inactive

CCCC(=O)NC(c1ccc(C(C)C)cc1)c1ccc2cccnc2c1O (stereo not given)
outcome [2]: inactive

C[C@@H]1CN([C@@H](C)CO)C(=O)c2cc(NC(=O)c3ccccc3)ccc2O[C@@H](C)CCCCO[C@@H]1CN(C)Cc1ccc(C(F)(F)F)cc1
outcome [5]: inactive | outcome [2]: inactive | outcome [7]: inactive | outcome [6]: inactive | outcome [3]: inactive

N#C[C@@H]1[C@H](c2ccc(C#CC3CCCCC3)cc2)[C@H](CO)N1S(=O)(=O)c1ccccc1
outcome [5]: inactive | outcome [2]: inactive | outcome [6]: inactive | outcome [3]: inactive | outcome [9]: inactive

Cc1ccccc1CNC(=O)C1CCCN(c2nnc(C)c3c(C)n(-c4ccccc4)nc23)C1 (stereo not given)
outcome [5]: inactive | outcome [2]: inactive | outcome [3]: inactive

COc1ccc(-c2ccc(C3[C@@H]4CN(C(=O)Nc5cccc(F)c5)C[C@H]3N4)cc2)cc1 (stereo not given in full)
outcome [5]: inactive | outcome [6]: inactive | outcome [3]: inactive

CC(C)CCCCCCCCCCCCC(=O)NCC(=O)NC1C(C)OC(Nc2ncnc3nc[nH]c23)C(O)C1O (stereo not given)
outcome [2]: inactive

O=C1c2cccc3cc([N+](=O)[O-])cc(c23)C(=O)N1CCN1CCCC1
outcome [2]: inactive

COc1ccc(S(=O)(=O)Nc2ccc3c(c2)C(=O)N([C@@H](C)CO)C[C@H](C)[C@@H](CN(C)Cc2ccc(C(F)(F)F)cc2)OCCCC[C@H](C)O3)cc1
outcome [5]: inactive | outcome [2]: inactive | outcome [6]: inactive | outcome [3]: inactive
